Laboratory results published in PubChem BioAssay (Tox21).
Inconclusive results are not listed. Active and inactive are the calls of the source. Unless noted, calls come from the whole dose curve.

What was measured:
[1] = Nuclear factor erythroid 2-related factor 2/antioxidant responsive element (Nrf2/ARE) small molecule agonists: qHTS cell viability counter screen in human keratinocytes (AID 1919968; active = well fitted curve in the direction sought with a large enough effect in the repeat runs; an effect the other way counts as inactive or inconclusive; note: nearly all actives have a fitted effect of over 55% in size)
Outline: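 Viability counter-screen: KeratinoSens reporter cells, DMSO-delivered compounds, 23 h at 37 C, CellTiter-Fluor fluorescence.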

[2] = Nuclear factor erythroid 2-related factor 2/antioxidant responsive element (Nrf2/ARE) small molecule agonists: luciferase reporter gene qHTS assay in human keratinocytes (AID 1919969); note: nearly all actives have a fitted effect of over 35% in size; note: potency is the fitted concentration of half-maximal effect
[3] = target: Gonadotropin-releasing hormone receptor (Homo sapiens) (UniProt P30968); assay: Human gonadotropin-releasing hormone receptor (GnRHR) small molecule agonists, calcium flux assay in GnRHR-HEK293 cells (AID 1920063); note: nearly all actives have a fitted effect of over 35% in size
Outline: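 Tox21-format agonist screen using human GnRHR-expressing HEK293 cells and a fluorescent calcium dye; kinetic 3-min fluorescence reading after compound addition, 15-point concentration series run in triplicate.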

[4] = target: KiSS-1 receptor (Homo sapiens) (UniProt Q969F8); assay: Human kisspeptin (KISS1R) small molecule agonists, calcium flux assay in KISS1R-HEK293 cells (AID 1920064; active = well fitted curve in the direction sought with a large enough effect in the repeat runs; an effect the other way counts as inactive or inconclusive)
Outline: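 Intracellular calcium mobilization in KISS1R-HEK293 cells was recorded by fluorescence (Ex/Em 480/540) for 3 min following compound addition to cells pre-loaded 1 h with calcium dye.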

[5] = G protein-coupled receptor (GPCR) small molecule agonists, calcium flux assay: HEK293 wild type cell line counter screen (AID 1920065)
Outline: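 In this agonist-mode screen, ATP is the positive control and DMSO the vehicle. Cells grow 18 h before a 1 h dye incubation at 37 C; signal is taken at Ex/Em 480/540 over 3 min.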

[6] = p53 small molecule agonists, cell-based qHTS assay with human liver microsomes (AID 1963577);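 note: p53 response element beta-lactamase reporter cells with liver microsomes plus NADPH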
Outline: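 In this qHTS, p53 response-element beta-lactamase cells receive test compound together with a microsome/NADPH activating system (0.5 mg/mL final each) and are incubated 16 h at 37 C before LiveBLAzer fluorescence detection.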

[7] = p53 small molecule agonists, cell-based qHTS assay with rat liver microsomes (AID 1963578)
Outline: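 Agonist mode in p53RE-bla reporter cells, with compounds co-incubated 16 h at 37 C alongside 0.5 mg/mL rat liver microsomes and 0.5 mg/mL NADPH (final), followed by a 2 h LiveBLAzer detection step.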

[8] = p53 small molecule agonists, cell-based qHTS assay with human liver microsomes: qHTS cell viability counter screen (AID 1963579); note: nearly all actives have a fitted effect of over 45% in size
Outline: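 Metabolically activated exposure: compounds, human liver microsomes and NADPH (0.5 mg/mL final apiece) were added to p53RE-bla cells seeded 5 h earlier, left 16 h at 37 C, and then assessed for viability by CellTiter-Glo luminescence.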

[9] = p53 small molecule agonists, cell-based qHTS assay with rat liver microsomes: qHTS cell viability counter screen (AID 1963580); note: nearly all actives have a fitted effect of over 45% in size
Outline: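 In HCT-116 cells carrying a p53 response element-bla reporter, compounds were metabolically activated in situ by rat liver microsomes with NADPH over 16 h. Cell ATP content then served as the cytotoxicity measure.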

[10] = p53 small molecule agonists, cell-based qHTS assay: qHTS cell viability counter screen (AID 1963581); note: nearly all actives have a fitted effect of over 45% in size
Outline: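 Compounds are pinned onto HCT-116 p53RE-bla cells and left 16 h at 37 C. Following the reporter FRET read, ATP is quantified by CellTiter-Glo luminescence after 30 min at room temperature.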

[11] = p53 small molecule agonists, cell-based qHTS assay (AID 1963582; active = well fitted activation curve with a large enough effect in the signal ratio in the repeat runs, not every such curve was filed as active; the % refers to the signal ratio)
Outline: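 Agonist activity was scored from beta-lactamase FRET fluorescence in p53RE-bla cells treated 16 h at 37 C with compounds in DMSO, substrate incubation being 2 h at room temperature.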

[12] = target: 5-hydroxytryptamine receptor 2A (Homo sapiens) (UniProt P28223); assay: 5-hydroxytryptamine receptor 2A (HTR2A) small molecule agonists, cell-based qHTS assay (AID 1963587); note: nearly all actives have a fitted effect of over 30% in size; note: potency is the fitted concentration of half-maximal effect
Outline: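 HTR2A-CHO cells, plated 18 h at 37 C/5% CO2, dye-loaded 1 h at 37 C; compounds in DMSO added by pin tool (agonist mode). Intracellular calcium flux read as kinetic fluorescence on FDSS over 2 min at 1 s intervals.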

[13] = target: Muscarinic acetylcholine receptor M1 (Homo sapiens) (UniProt P11229); assay: Cholinergic receptor muscarinic 1 (CHRM1) small molecule antagonists, cell-based qHTS assay (AID 1963588); note: nearly all actives have a fitted effect of over 40% in size; note: potency is the fitted concentration of half-maximal effect
Outline: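 CHRM1-CHO calcium-flux assay, antagonist mode. Cells were seeded 18 h, dye-loaded 1 h at 37 C and given compound for 5 min at RT, then acetylcholine was added at 50nM. FDSS fluorescence was read 3 min; 15 concentrations, three runs.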

[14] = cAMP Responsive Elements (CRE) small molecule agonists, cell-based qHTS assay (AID 1963590)
Outline: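 FRET-based beta-lactamase readout (LiveBLAzer B/G, 2 h RT) quantified CRE activation in HEK 293T CRE-bla cells after 3 h treatment with DMSO-dissolved compounds.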

[15] = cAMP Responsive Elements (CRE) small molecule antagonists, cell-based qHTS assay (AID 1963591; active = well fitted inhibition curve with a large enough effect in the signal ratio in the repeat runs, not every such curve was filed as active; the % refers to the signal ratio)
Outline: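 qHTS in CRE-bla HEK 293T cells: compound in DMSO, then 0.25 uM NKH477 (final), 3 h at 37 °C/5% CO2; beta-lactamase FRET read-out after 2 h substrate incubation.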

[16] = target: Beta-2 adrenergic receptor (Homo sapiens) (UniProt P07550); assay: Adrenergic beta2 receptor (ADRB2) small molecule antagonists, cell-based qHTS assay (AID 1963592); note: nearly all actives have a fitted effect of over 50% in size; note: potency is the fitted concentration of half-maximal effect
Outline: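 Cells (CHO, stable ADRB2 overexpression) incubated 18-20hr at 37C; compounds added from DMSO; agonist mix (1nM isoproterenol, 100uM IBMX, 25uM Ro-20-1724) added; 0.5hr RT; d2-cAMP and anti-cAMP-cryptate added; 1hr RT; 665/615 nm read.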

[17] = target: Beta-2 adrenergic receptor (Homo sapiens) (UniProt P07550); assay: Adrenergic beta2 receptor (ADRB2) small molecule agonists, cell-based qHTS assay (AID 1963593);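 note: CHO cells stably overexpressing human ADRB2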
Outline: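 CHO cells stably over-expressing ADRB2 were plated overnight at 37C, then dosed with compounds plus a stimulation mix containing 100uM IBMX and 25uM Ro-20-1724 for 0.5hr at room temperature. cAMP was measured by HTRF competition, 1hr.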

[18] = target: D(2) dopamine receptor (Homo sapiens) (UniProt P14416); assay: Dopamine D2 receptor (DRD2) small molecule agonists, cell-based qHTS assay (AID 1963594); note: nearly all actives have a fitted effect of over 35% in size
Outline: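 HEK293 cells stably expressing DRD2 were cultured 24 h at 37 C, then given Ro20-1724 (0.1 mM final) and compounds for 10 min at room temperature. NKH477 (200nM) was then added for 30 min. cAMP was read by HTRF.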

[19] = target: D(2) dopamine receptor (Homo sapiens) (UniProt P14416); assay: Dopamine D2 receptor (DRD2) small molecule antagonists, cell-based qHTS assay (AID 1963595; active = well fitted inhibition curve with a large enough effect in the signal ratio in the repeat runs, with a control signal flat; the % refers to the signal ratio)
Outline: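 DRD2-HEK293; 0.1 mM Ro20-1724; cpd 10 min RT; NKH477 200 nM + quinpirole 12 nM, 30 min RT; HTRF cAMP (cAMP-d2/anti-cAMP cryptate), 665/620 nm ratio after 1 h.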

[20] = target: Muscarinic acetylcholine receptor M1 (Homo sapiens) (UniProt P11229); assay: Cholinergic receptor muscarinic 1 (CHRM1) small molecule agonists, cell-based qHTS assay (AID 1963589); note: nearly all actives have a fitted effect of over 35% in size
Outline: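 Stable CHRM1-CHO cells (human receptor) were incubated 18 h, dye-loaded for 1 h at 37 C and exposed to test compounds for agonist activity, with calcium-dependent fluorescence followed kinetically.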

Measured: Potency

Beta-2 adrenergic receptor (Homo sapiens), sequence (P07550 whole entry, looked up): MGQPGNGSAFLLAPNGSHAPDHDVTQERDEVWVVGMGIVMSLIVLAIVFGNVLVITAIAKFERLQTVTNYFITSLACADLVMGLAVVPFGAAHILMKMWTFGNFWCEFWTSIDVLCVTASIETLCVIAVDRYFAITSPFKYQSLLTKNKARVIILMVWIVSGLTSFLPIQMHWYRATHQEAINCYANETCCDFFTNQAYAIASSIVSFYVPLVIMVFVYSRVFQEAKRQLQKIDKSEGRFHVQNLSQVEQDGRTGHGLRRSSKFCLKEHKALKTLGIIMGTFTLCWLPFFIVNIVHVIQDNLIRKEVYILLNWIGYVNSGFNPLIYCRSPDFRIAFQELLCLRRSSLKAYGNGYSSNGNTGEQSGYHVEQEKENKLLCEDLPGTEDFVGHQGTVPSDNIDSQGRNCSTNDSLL
Gonadotropin-releasing hormone receptor (Homo sapiens), sequence (P30968 whole entry, looked up): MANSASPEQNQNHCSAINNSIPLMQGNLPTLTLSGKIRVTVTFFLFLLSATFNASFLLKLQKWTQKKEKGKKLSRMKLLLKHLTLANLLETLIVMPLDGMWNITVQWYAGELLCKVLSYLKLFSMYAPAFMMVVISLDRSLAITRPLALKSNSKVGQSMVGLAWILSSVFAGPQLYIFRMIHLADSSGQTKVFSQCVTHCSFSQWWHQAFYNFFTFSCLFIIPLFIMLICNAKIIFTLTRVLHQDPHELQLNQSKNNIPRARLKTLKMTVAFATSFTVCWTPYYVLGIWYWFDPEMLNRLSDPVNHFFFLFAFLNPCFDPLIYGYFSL
5-hydroxytryptamine receptor 2A (Homo sapiens), sequence (P28223 whole entry, looked up): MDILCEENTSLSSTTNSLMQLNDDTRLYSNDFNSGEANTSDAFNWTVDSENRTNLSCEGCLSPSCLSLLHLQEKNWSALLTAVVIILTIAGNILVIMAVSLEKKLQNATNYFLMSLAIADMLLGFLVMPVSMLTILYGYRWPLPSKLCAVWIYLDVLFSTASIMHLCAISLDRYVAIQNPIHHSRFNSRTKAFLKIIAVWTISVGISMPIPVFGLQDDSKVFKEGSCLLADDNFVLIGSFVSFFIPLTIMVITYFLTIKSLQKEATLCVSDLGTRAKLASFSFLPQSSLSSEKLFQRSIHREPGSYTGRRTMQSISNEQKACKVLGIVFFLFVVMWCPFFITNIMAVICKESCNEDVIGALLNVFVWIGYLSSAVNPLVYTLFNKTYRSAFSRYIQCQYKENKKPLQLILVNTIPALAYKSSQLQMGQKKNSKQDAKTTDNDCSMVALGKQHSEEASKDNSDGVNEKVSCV
Muscarinic acetylcholine receptor M1 (Homo sapiens), sequence (P11229 whole entry, looked up): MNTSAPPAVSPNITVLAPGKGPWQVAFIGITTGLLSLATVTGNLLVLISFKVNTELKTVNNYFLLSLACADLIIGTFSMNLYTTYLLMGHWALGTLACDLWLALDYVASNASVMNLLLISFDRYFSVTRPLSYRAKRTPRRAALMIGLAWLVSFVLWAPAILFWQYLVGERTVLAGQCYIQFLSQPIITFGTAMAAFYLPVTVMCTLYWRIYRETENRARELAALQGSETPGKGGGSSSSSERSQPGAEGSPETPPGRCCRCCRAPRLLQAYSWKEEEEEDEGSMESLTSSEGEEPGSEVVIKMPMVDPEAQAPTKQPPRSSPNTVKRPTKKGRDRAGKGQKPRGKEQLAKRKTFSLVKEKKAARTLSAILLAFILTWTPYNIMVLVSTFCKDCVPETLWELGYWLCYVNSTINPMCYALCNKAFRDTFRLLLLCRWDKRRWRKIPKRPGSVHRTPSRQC
KiSS-1 receptor (Homo sapiens), sequence (Q969F8 whole entry, looked up): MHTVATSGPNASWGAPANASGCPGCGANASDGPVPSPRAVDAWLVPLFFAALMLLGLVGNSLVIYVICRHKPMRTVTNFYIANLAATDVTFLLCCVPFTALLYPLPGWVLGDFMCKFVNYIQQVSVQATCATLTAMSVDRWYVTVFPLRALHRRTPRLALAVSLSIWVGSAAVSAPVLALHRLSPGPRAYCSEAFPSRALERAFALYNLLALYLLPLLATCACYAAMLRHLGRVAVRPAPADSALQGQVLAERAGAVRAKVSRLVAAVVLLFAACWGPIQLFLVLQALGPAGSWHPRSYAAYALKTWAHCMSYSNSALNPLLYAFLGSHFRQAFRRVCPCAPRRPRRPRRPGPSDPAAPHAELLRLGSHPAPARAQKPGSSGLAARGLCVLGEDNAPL
D(2) dopamine receptor (Homo sapiens), sequence (P14416 whole entry, looked up): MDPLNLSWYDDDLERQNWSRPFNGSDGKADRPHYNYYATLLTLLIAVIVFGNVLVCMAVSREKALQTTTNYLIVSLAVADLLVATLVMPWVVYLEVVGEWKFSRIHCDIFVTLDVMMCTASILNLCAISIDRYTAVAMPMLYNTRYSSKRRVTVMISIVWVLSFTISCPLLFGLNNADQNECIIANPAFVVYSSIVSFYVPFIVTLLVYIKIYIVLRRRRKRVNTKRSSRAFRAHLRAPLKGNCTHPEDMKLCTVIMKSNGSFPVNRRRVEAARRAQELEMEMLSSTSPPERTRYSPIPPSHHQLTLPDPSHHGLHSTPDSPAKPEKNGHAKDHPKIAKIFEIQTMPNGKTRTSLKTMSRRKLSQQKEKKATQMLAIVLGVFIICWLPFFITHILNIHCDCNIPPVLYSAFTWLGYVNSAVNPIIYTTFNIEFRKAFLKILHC

O=S(=O)(O)c1ccc(Cl)cc1
not listed: [19] | [20]
inactive: all other assays above

CC1CCc2cc(F)cc3c(=O)c(C(=O)O)cn1c23 (configuration not stated)
not listed: [12] | [14] | [20]
inactive: all other assays above

CCCC(=O)OCCC(C)C
not listed: [14] | [15] | [17]
inactive: all other assays above

O=c1c2ccccc2nnn1CCl
not listed: [13] | [18]
inactive: all other assays above

CCCCOCCOC(=O)COc1cc(Cl)c(Cl)cc1Cl
not listed: [13] | [14] | [17]
inactive: all other assays above

CCN(CCCCOC(=O)c1ccc(OC)c(OC)c1)C(C)Cc1ccc(OC)cc1 (configuration not stated)
active: [12] 12 µM | [13] 0.163 µM | [16] 13.3 µM
not listed: [14] | [15] | [17]
inactive: all other assays above

C=C(C)C(=O)OCC[N+](C)(C)C
active: [2] 60.9 µM
not listed: [13] | [16]
inactive: all other assays above

CCOc1ccccc1O[C@H](c1ccccc1)[C@H]1CNCCO1
not listed: [12] | [13] | [16] | [17] | [18]
inactive: all other assays above
